Assay results reported in ChEMBL document CHEMBL3988442, “University of Dundee, Small-Polar-MMV Screening Library” (2021).
Out of some 48,000 compounds screened, about 13,000 (27%) showed an effect of 50% or more. The list shows a part of the results.

system: Wolbachia pipientis; assay: Anti-Wolbachia Cell-Based Screen; format: functional; design: scale not given: in the data most compounds retested in dose-response had high values; conditions: 5 µM

| Structure (SMILES) | Percent Effect [%] |
| --- | --- |
| Cc1cccc(C(C(=O)N(C)Cc2cc(C)no2)N(C)C)c1 (stereo not given) | -11.12 |
| O=C(c1cccs1)N1CCC(n2nc(-c3ccco3)ccc2=O)CC1 | -4.214 |
| NS(=O)(=O)N1CCc2ccc(NC(=O)CCc3ccncc3)cc21 | -8.791 |
| CCc1ccccc1OCCN(C)C(=O)CCN1CCCCO1 | -13.9 |
| CC(C)c1nccn1C1CCCN(C(=O)c2ccc3c(c2)OCO3)C1 (stereo not given) | -3.611 |
| CCN(CC)C1CCN(C(=O)c2cc(-n3cccn3)ccc2Cl)CC1 | 93.46 |
| CC(C)c1nc(C2CCCN(C(=O)c3ccc4c(c3)COC4)C2)no1 (stereo not given) | 126.8 |
| CNc1snc(C)c1C(=O)N1CCCC(n2nc(C)cc2C)C1 (stereo not given) | -4.797 |
| CC(C)c1nc(C2CCCN(C(=O)CCn3ccnc3)C2)no1 (stereo not given) | -0.5429 |
| Cc1nccn1C1CCCN(C(=O)c2ccc3cc[nH]c3c2)C1 (stereo not given) | 104 |
| Cc1cc(C)c2[nH]c(=O)c(CN3CCCC(O)(CO)C3)cc2c1 (stereo not given) | -6.012 |
| CC[C@@H](C)[C@@H](N)C(=O)Nc1cccc(-c2cnc(N(C)C)nc2)c1 | 111.5 |
| Cc1ccoc1C(=O)N1CC[C@H]2O[C@@H](C)C[C@H]2C1 | -21.6 |
| CS(=O)(=O)c1cccc(S(=O)(=O)NC(=O)CC2CCCCC2)c1 | -9.509 |
| CN(C)C(=O)CN(C)C(=O)c1cccn1CCc1ccccc1 | -9.709 |
| Cc1cccc2c1nc1n2[C@@H](CNC(=O)C2CCOCC2)COC1 | -17.69 |
| CC(C)N(Cc1nc2c(cnn2C)c(=O)[nH]1)c1ccccc1 | -5.677 |
| CCn1c(Cn2cncn2)nnc1C1CCN(Cc2ccc(C)o2)CC1 | -1.569 |
| CCn1c(C2CCNCC2)nn(CCn2ccc(C)n2)c1=O | 83.74 |
| CCOc1ccnc(N2CCN(C(=O)c3cccc(C#N)c3)CC2)n1 | 3.478 |
| O=C(C1CCOCC1)N1C[C@H](OCc2cccnc2)[C@H]2COC[C@H]21 | 112.8 |
| CC(C)c1cc(NCC2(Cn3cccn3)CC2)nc(N)n1 | 7.043 |
| CCn1ncc2c1C(COC)CN(c1ncc(F)cn1)C2.O=C(O)C(F)(F)F.O=C(O)C(F)(F)F (stereo not given) | 103.8 |
| CC(=O)N1CC(=O)N(c2cccnc2)CC12CCN(Cc1nccs1)C2.O=C(O)C(F)(F)F.O=C(O)C(F)(F)F (stereo not given) | -2.554 |

| Structure (SMILES) | Percent Effect [%] |
| --- | --- |
| CCCN(CCOC)c1nc(C)nc2sccc12 | -21.15 |
| CCC(C)CS(=O)(=O)NC(=O)C1CCC1 (stereo not given) | 4.874 |
| OC1(c2cn(CC3CCN(C4CCSC4)CC3)nn2)CCCC1 (stereo not given) | -24.22 |
| CCc1nnsc1C(=O)N1CCCN(Cc2nccn2C)CC1 | -3.239 |
| CCc1nc(N)nc(NCc2cnn3cccnc23)c1C | -10.8 |
| O=C(CC1CCCO1)N1CCCN(c2cccnn2)CC1 (stereo not given) | 79.43 |
| CC(C)NC(=O)CCNC(=O)CCc1cc(Br)cs1 | -10.2 |
| CC(NC(=O)CNCCn1cccn1)c1ccc2c(c1)CCCC2 (stereo not given) | 2.456 |
| Cc1ccccc1CCC1CCCN(Cc2nnc(-c3ccco3)o2)C1 (stereo not given) | 85.71 |
| Cc1noc(C)c1CNC(=O)Nc1ccc(N2CCOC(C)C2)cc1 (stereo not given) | 95.8 |
| Cc1ccc(Sc2ccc(CN3CCC4(CCCNC4=O)C3)o2)cc1 (stereo not given) | 5.94 |
| Cc1ccc(C(=O)N(Cc2ccccc2F)C2CC2)c(=O)[nH]1 | -1.047 |
| COC(=O)CN(CC1CCOC1)C1CC1 (stereo not given) | -11.06 |
| Cc1cc(C)c(C#N)c(N2CCC(Cc3ccccc3)CC2)n1 | -43.81 |
| COc1ccnc(N2CCN(C(=O)Cc3ccn(C(C)C)n3)CC2)n1 | 115.4 |
| CC(=O)N1CCC(N2CC[C@H](c3nc4cc(C)ccc4o3)C2)CC1 | -0.1678 |
| Cc1ccnc(N2CCN(Cc3ccccc3)CC(O)C2)c1 (stereo not given) | 10.83 |
| CN(C)CCOCC1CN(C(=O)c2ccsc2)Cc2ccnn2C1.O=C(O)C(F)(F)F.O=C(O)C(F)(F)F (stereo not given) | -7.951 |
| CC(C)(C)c1cnc(CN2CCC(NC(=O)NC3CCCCC3)CC2)o1 | -3.337 |
| Cc1cc(CNC(=O)Nc2ccc(C(=O)NC3CC3)cc2)no1 | 1.867 |
| CS(=O)(=O)c1snnc1C1CCCN(Cc2ccncc2)C1 (stereo not given) | 95.13 |
| COCc1noc(CCNC(=O)c2cc(C)c(C)[nH]c2=O)n1 | 20.99 |
| CCCc1nnsc1C(=O)N1CCN(CC(C)O)CC1.Cl (stereo not given) | 3.712 |
| CC(C)C(=O)NCCNc1nccc(-c2cc(C(=O)O)ccn2)n1 | -18.63 |

| Structure (SMILES) | Percent Effect [%] |
| --- | --- |
| COCCC1(CNC(=O)NCC2CCCN(C)C2)CCC1 (stereo not given) | 8.648 |
| CC(NC(=O)C1CC1)c1cc(O)nc(-c2cccnc2)n1 (stereo not given) | 92.57 |
| CCN(Cc1ccc2c(c1)OCCO2)C(=O)NCc1csc(C)n1 | -4.508 |
| O=C(NCCn1ccnc1)C1(c2ccc3c(c2)OCCO3)CCCC1 | 33.12 |
| COc1cc(C)c(C(C)Nc2ncc(C(N)=O)cc2Cl)cc1OC (stereo not given) | -11.51 |
| O=c1c2sccc2ncn1CC(O)CN1CCOCC1 (stereo not given) | 7.822 |
| Cc1nc(C)n(CC2CN(c3ncccn3)Cc3nccn3C2)n1 (stereo not given) | 9.978 |
| CN1CCCC1CCn1ccnc1-c1ccc2ccccc2n1 (stereo not given) | -11.7 |
| COCCN(Cc1cnn(C)c1)c1nc2c(s1)c(C)nn2C | -9.354 |
| CC1CCN(CC2(O)CCCN(Cc3cccc(F)c3F)C2=O)CC1 (stereo not given) | -9.136 |
| N#CCCN(CC1CCOC1)Cn1ccc(-c2ccsc2)n1 (stereo not given) | -9.852 |
| Cc1nnc([C@@]23CCO[C@@H]2CCN(S(=O)(=O)c2ccccc2)C3)o1 | 90.56 |
| O=C(O)C(F)(F)F.O=C1C[C@@H]2[C@H](CCN2Cc2ccco2)N1c1ccsc1 | 5.007 |
| CCCN1CCN(S(=O)(=O)c2ccccc2OC)[C@H]2CS(=O)(=O)C[C@H]21 | -12.25 |
| O=C(NCCn1ccnc1)C1COCC(=O)N1Cc1ccccc1 (stereo not given) | -11.36 |
| CC(C(=O)N1CCN(c2ncccn2)CC1)n1cncn1 (stereo not given) | 114.6 |
| CC(C)c1cc(CNC(=O)Nc2cc(F)cc(N3CCCC3)c2)on1 | -22.89 |
| COCc1cc(CC2(NC3CCN(C)CC3)COC2)no1 | 4.63 |
| CCN1CC(NC(=O)Nc2nc(C)n(C(C)C)n2)CC1=O (stereo not given) | -13.6 |
| CN(CCc1cn[nH]c1)C(=O)C(c1ccc(F)cc1)N(C)C (stereo not given) | -6.005 |
| Cn1cc(C(=O)N2CCCC2c2ccc3c(c2)OCO3)ccc1=O (stereo not given) | 2.509 |
| CCc1nc(C2CCCN(C(=O)c3ccc(Cl)cc3)C2)no1 (stereo not given) | 149.4 |
